WT yeast gro inh – growth inhibition of WT yeast, mitochondrial fusion screen | mitochondrial fusion phenotypic screen, WT strain | inhibition, % at 10 µM | 2.1% of 190,000 active; in the data active = inhibition above about 58%; tested in S. cerevisiae
Lmaj promast – reduces viability of Leishmania major promastigotes; resazurin fluorescence viability; inhibition, % at 10 µM; 9% of 200,000 active; in the data active = inhibition above about 50%;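 also: promastigotes grown with compound for 44 hours at 28 °C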
ROMK primary – modulates human ROMK potassium channel activity; P48048; Tet-inducible ROMK, thallium flux fluorescence; actives lie on both sides; B-score at 10 µM; 2% of 130,000 active; AID 1918;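 active = signal ratio slope over the read window, or its plate-corrected B-score, at least 3 SD from the plate mean, either direction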;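 also: B-score of the F/F0 ratio slope over 7 to 12 s after thallium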
Cl transport mod – KCC2 (human) Cl- transport modulation. 2.2% of 190,000 active. AID 1456. B-score of Tl+ flux slope (higher = more flux/activation; lower = inhibition) at 10 µM. Q9H2X9. KCC2 cells, thallium flux FluoZin-2 fluorescence;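 active = thallium flux slope and its plate-corrected score both differing from the plate sample mean at a set confidence after two filtering rounds, in either direction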;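 also: slope of fluorescence scaled to starting intensity during 10 to 20 s after thallium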
Target sequence (Q9H2X9 whole entry, looked up): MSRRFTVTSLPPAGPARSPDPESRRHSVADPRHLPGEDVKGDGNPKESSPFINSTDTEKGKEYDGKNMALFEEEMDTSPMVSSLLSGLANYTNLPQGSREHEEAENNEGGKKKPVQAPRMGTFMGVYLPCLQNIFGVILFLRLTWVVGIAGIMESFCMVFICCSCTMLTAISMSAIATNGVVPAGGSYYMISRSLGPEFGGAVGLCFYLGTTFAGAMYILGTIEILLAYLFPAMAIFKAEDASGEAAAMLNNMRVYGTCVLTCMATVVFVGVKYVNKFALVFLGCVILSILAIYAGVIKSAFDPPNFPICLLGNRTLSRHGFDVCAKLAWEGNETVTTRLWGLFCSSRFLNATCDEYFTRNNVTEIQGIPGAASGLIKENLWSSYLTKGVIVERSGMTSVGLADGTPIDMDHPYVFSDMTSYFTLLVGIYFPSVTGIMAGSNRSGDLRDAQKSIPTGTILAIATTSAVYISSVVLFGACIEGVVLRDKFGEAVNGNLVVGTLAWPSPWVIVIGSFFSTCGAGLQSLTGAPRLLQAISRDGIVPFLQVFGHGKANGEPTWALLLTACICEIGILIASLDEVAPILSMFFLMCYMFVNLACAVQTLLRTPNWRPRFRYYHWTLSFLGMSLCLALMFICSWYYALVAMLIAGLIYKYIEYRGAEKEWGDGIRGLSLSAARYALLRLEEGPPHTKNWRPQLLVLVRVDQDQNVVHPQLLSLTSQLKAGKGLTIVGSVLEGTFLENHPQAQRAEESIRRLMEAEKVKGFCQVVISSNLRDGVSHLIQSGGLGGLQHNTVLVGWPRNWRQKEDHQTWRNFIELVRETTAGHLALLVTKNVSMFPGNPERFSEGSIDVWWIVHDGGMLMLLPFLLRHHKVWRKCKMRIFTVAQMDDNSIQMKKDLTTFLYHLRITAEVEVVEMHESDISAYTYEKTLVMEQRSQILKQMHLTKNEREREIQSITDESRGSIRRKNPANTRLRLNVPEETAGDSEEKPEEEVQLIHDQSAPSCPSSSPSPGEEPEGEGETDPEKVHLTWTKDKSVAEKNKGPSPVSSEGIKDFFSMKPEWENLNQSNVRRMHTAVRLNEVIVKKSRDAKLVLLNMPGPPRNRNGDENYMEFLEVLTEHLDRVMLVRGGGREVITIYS
Calpain2 inh – calpain II (pig) inhibition; purified calpain II, fluorogenic peptide substrate, 30 min; inhibition, % at 16 µM; 0.37% of 220,000 active;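 active = inhibition above about 50%, limit read from the data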
KCC2 secondary – confirmation of human KCC2 transport modulators. HEK293-KCC2, thallium flux, FluoZin2 fluorescence; active compounds read high. normalised thallium flux (F/F0 slope) at 10 µM. shares compounds with Cl transport mod. 15% of 3,700 active;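 active = thallium flux slope above the same plate's solvent-only control mean plus 3 SD; inconclusive = the two replicate wells disagree; inactive = no significant difference from solvent-only control wells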
KCC2 bumet counter – thallium flux despite bumetanide block in KCC2 cells, secondary assay 3; shares compounds with Cl transport mod; normalized thallium flux at 10 µM; 49% of 3,700 active; AID 1714; HEK293-KCC2 + bumetanide/ouabain, thallium flux FluoZin2; active compounds read high;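 active = thallium entry rate above the same plate's blocked-transporter control wells by more than 3 SD; inconclusive = the two repeat wells disagree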;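 also: raw slope of fluorescence over initial fluorescence between 10 and 20 s after thallium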
KCC2 secondary2 – KCC2 (human) modulation, second secondary assay | shares compounds with Cl transport mod | HEK293-KCC2, thallium flux FluoZin2 fluorescence; actives lie on both sides; F/F0 rise rate, 10–20 s post-thallium | normalized thallium flux at 10 µM | 23% of 3,700 active | AID 1715;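 active = thallium flux slope more than 3 SD above or below the plate's solvent-only control mean, mostly below; inconclusive = the two repeat wells disagreed; inactive = no significant shift from solvent-only controls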;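 also: raw slope with 0.1% DMSO as baseline and bumetanide as block control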
HEK counter1 – parental HEK flux effect, counter-screen; thallium flux rate (normalised fluorescence) at 10 µM; shares compounds with Cl transport mod; 46% of 3,700 active; AID 1716; HEK293 parental cells, thallium flux FluoZin2, ouabain; baseline-ratio fluorescence slope, 10–20 s after thallium;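 active = thallium flux rate significantly above the same plate's solvent-only control wells, beyond their mean plus 3 SD; inconclusive = the two replicate wells gave conflicting results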
KCC2 ouabain – modulates human KCC2 on retest with ouabain | AID 1717 | shares compounds with Cl transport mod | HEK293-KCC2, thallium flux FluoZin2 fluorescence; bidirectional: low = inhibitor, high = activator | 48% of 3,700 active | raw Tl+ flux slope (below DMSO = inhibition, above = activation) at 10 µM;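 active = thallium flux slope beyond 3 SD from same-plate DMSO control mean in most replicates, usually higher, sometimes lower; inconclusive = repeat tests gave conflicting results; inactive = no significant difference from controls in most replicates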;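 also: slope of initial-normalized fluorescence between seconds 10 and 20 after thallium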
HEK293 Tl flux2 – acts in parental HEK cells, second KCC2 counter-screen | 33% of 3,700 active | AID 1718 | shares compounds with Cl transport mod | HEK293 parental, thallium flux FluoZin-2 fluorescence slope | thallium flux slope at 10 µM;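 active = thallium flux slope above the same plate's solvent-control mean plus 3 SD in both duplicate wells; inconclusive = duplicate wells that disagreed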;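 also: run without ouabain in cells lacking the KCC2 cotransporter; slope of fluorescence scaled to its starting value between 10 and 20 s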
Active calls of the source: *; i = inactive; ? = inconclusive; / = no result shown. Sampled rows, rich in hits. Any-hit rate of the full collection: about 12%.

SMILES	WT yeast gro inh	Lmaj promast	ROMK primary	Cl transport mod	Calpain2 inh	KCC2 secondary	KCC2 bumet counter	KCC2 secondary2	HEK counter1	KCC2 ouabain	HEK293 Tl flux2
COCCN(C(=S)Nc1ccc(OC)cc1)C(C)c1cccs1 (configuration not stated)	28	2	/	0.59	0	/	/	/	/	/	/
CC1CCN(C(=O)c2ccc(SCc3ccccc3F)c([N+](=O)[O-])c2)CC1	31	69*	-0.11	-3.4*	18	0.0068	0.0052	0.025*	0.008	?	0.0097
CCC1CCCCN1S(=O)(=O)c1ccc(C(=O)Nc2nnc(-c3cccs3)o2)cc1 (configuration not stated)	37	99*	/	15*	-68	0.014*	0.054*	0.029	0.024*	0.045*	0.012*
O=C(Nc1nnc(-c2cccc(F)c2)s1)Nc1ccccc1F	4	-5	0.0066	3.8*	-9	0.0064	0.0048	0.031	0.0074	0.02	0.011
COC(=O)c1ccc2c(c1)N(Cc1nc(-c3cccc(C)c3)oc1C)C(=O)C1CCCN21 (configuration not stated)	15	6	/	-0.89	-110	/	/	/	/	/	/
Cc1c(NC(=O)CN2C(=O)NC3(CCCC3)C2=O)c(=O)n(-c2ccccc2)n1C	-6	1	0.72	0.056	-28	/	/	/	/	/	/
Oc1ccccc1C(Nc1nccs1)c1ccc2cccnc2c1O (configuration not stated)	/	/	/	5*	-11	0.0089	0.015*	0.029	0.0086*	?	0.0097
COc1cc(C(=O)N[C@H](C(=O)Nc2nnc(C3CC3)s2)C(C)C)cc(OC)c1OC	/	/	/	0.0072	30	/	/	/	/	/	/
Cc1cccc(NC(=O)CN2C(=O)COc3ccc(Cl)cc32)c1C	6	-2	/	0.094	1	/	/	/	/	/	/
O=S(=O)(N1CCCCC1)N1CCN(CC(O)COc2ccc3cc(Br)ccc3c2)CC1 (configuration not stated)	12	-4	-0.24	0.29	0	/	/	/	/	/	/
Cc1ccc(-n2nnc3c(=O)n(Cc4ccccn4)cnc32)cc1C	6	8	0.44	-1.3	-17	/	/	/	/	/	/
CC(NC(=O)c1ccco1)C(=O)OCc1cccc(Cl)c1 (configuration not stated)	-19	-6	0.13	6.1*	19	0.0099	0.0057	0.035	0.0064	0.02	0.01
CNC(=S)N/N=C/c1c(Cl)cccc1Cl	14	-5	-0.09	5.4*	27	0.0067	0.014*	0.03	0.016*	0.023	0.013*
O=C(NC(=S)Nc1ccc(S(=O)(=O)N2CCCC2)cc1)c1cccs1	13	7	0.81	4.5	28	/	/	/	/	/	/
CCn1cc(C(=O)NCCCN2CCCC2)c(=O)c2cc(S(=O)(=O)N3CCc4ccccc4C3)ccc21	0	46	-0.87	0.14	31	/	/	/	/	/	/
Cc1ccc(S(=O)(=O)N(C)c2ccc(C(=O)N3CCCCC3)cc2)cc1	-6	-5	-0.54	-0.25	-31	/	/	/	/	/	/
CC(C)(C)c1ccc(NC(=O)C(=O)C2C(=O)Nc3ccccc32)cc1 (configuration not stated)	-15	4	0.0085	7.9*	-90	0.0057	0.025*	?	0.018*	0.028*	0.02*
CN(C)/N=C/c1ccc(Sc2ccc([N+](=O)[O-])cc2[N+](=O)[O-])o1	7	-4	-0.046	1.2	27	/	/	/	/	/	/
O=C(Nc1ccccc1Cl)N1CCN(c2ccc3nnc(-c4ccc(F)cc4)n3n2)CC1	32	28	/	-3.9*	-87	0.0092	0.0072	0.03	0.0093*	0.019	0.01
Cc1nc2ccc(NC(=O)COc3cccc(F)c3)cc2s1	51	1	0.33	-0.97	-22	/	/	/	/	/	/
Cc1ccccc1NC(NC(=O)OCCn1c([N+](=O)[O-])cnc1C)C(Cl)(Cl)Cl (configuration not stated)	-7	41	/	-0.47	8	/	/	/	/	/	/
